# In ChEMBL document CHEMBL3433997, “St. Jude Leishmania screening dataset” (2016):
# Biological target: Glucose transporter (Leishmania mexicana) (UniProt O61059)
# Test: ST_JUDE_LEISH: Cytotoxicity at 2uM final concentration against transgenic Leishmania Mexicana promastigotes LmGT2 that are glucose transport deficient and complemented with the L. Mexicana glucose transporter 2. Activity is measured by DNA content using SYBR green in vitro
# Format: functional
row,SMILES,inhibition [%]
1,O=C(Nc1ccccc1N1CCOCC1)c1ncoc1-c1ccccc1C(F)(F)F,2.48
2,O=C(CSc1nc(-c2ccccc2Cl)ns1)Nc1cccc(Cl)c1,0.35
3,CN(C)c1ccc(-c2ccc(C(=O)NC3CCN(Cc4cccc(C(F)(F)F)c4)CC3)s2)cc1,3.55
4,CN1CCN(c2ccc(-c3cccc(NC(=O)c4cccc(Cl)c4)c3)nn2)CC1,3.23
5,Clc1ccc2c(NN=Cc3ccco3)ccnc2c1,0.47
6,CC(=O)c1ccc(-c2ccc(C(=O)NCCCCN3CCC(c4ccc5c(c4OCC(N)=O)CCCC5)CC3)cc2)s1,1.72
7,CN(Cc1cc(C(F)(F)F)cc(C(F)(F)F)c1)C(=O)C1CNCC1c1ccc(F)cc1 (stereo not given),3.05
8,CC(=O)c1ccc(NC(=O)CSc2nc(-c3ccccc3Cl)ns2)cc1,9.72
9,Nc1c2c(nc3ccc(NC(=O)CCCc4ccccc4)cc13)CCCC2,0.12
10,CN1C(C)(C)CC(NC(=O)c2ccc(-c3cc4cc(Cl)c(Cl)cc4[nH]3)o2)CC1(C)C,6.1
11,O=C(Nc1ccc(-c2cccc(-c3nc4cc(C(F)(F)F)ccc4[nH]3)c2)cc1)Nc1ccc(F)c(F)c1F,-1.97
12,CN1CCC(N2CCN(Cc3cccc(-c4ccc(-c5nc6ccccc6[nH]5)cc4)c3)CC2)CC1,0.07
13,Cc1ccc(OCC2CCN(c3ncc(C(=O)NCCCN4CCCC4=O)cc3Cl)CC2)cc1,0.72
14,Cc1sc(C)c(C(F)(F)F)c1CNCCCNc1cc(=O)c2ccccc2[nH]1,4.27
15,Cc1ccc(O)c(-c2cc(C(=O)Nc3ccc(S(=O)(=O)N4CCCC(C)C4)cc3)[nH]n2)c1 (stereo not given),0.63
16,O=C(Nc1cccc(-c2ccc(NCCCN3CCCC3)nc2)c1)c1ccccc1,0.77
17,N=C(N)NN=C1C=Cc2cccc3cccc1c23,-2.92
18,c1ccc(Oc2ccc(Nc3ccnc4cc(-c5ccc(CN6CCOCC6)o5)ccc34)cc2)nc1,-0.13
19,CC1CCCN(c2ccc(NC(=O)c3cccs3)cc2[N+](=O)[O-])C1 (stereo not given),-1.43
20,CCCCCCOc1ccc(N2C(N)=NC(N)=NC2(C)C)cc1,0.46

row,SMILES,inhibition [%]
1,CC1(C)N=C(NC(=O)c2ccc([N+](=O)[O-])cc2)N=C(N)N1OCc1ccc2ccccc2c1,-0.07
2,N#Cc1ccc(N/C(=N\c2ccc(-c3ccccc3)cc2)NCc2cccnc2)c(O)c1,5.44
3,CCCCNS(=O)(=O)c1ccc(NC(=O)c2cc([N+](=O)[O-])ccc2Cl)cc1,-1.07
4,COc1ccc(-c2nc3cccnc3n2CC(=O)Nc2cc(Cl)c(Cl)cc2Cl)c(OC)c1,-2.74
5,Cc1cc(N(C)C2CCN(C)C2)nc(Nc2ccccc2Cl)n1 (stereo not given),2.94
6,CC(C)C1CCc2nc(N)nc(N)c2C1 (stereo not given),0.91
7,CCCCNC[C@@H](O)[C@H](Cc1ccccc1)NC(=O)c1cc2c3c(c1)c(CC)cn3CCS(=O)(=O)N2C,2.04
8,COc1cccc2c(NCCNc3ccnc4c(OC)cccc34)ccnc12,7.99
9,COc1c(C2CCN(CCCCNC(=O)c3ccc(-c4ccc(C#N)cc4)nc3)CC2)ccc2c1CCCC2,0.52
10,COCCn1c(SC(C)C(=O)Nc2cc(C(F)(F)F)ccc2Cl)nc2ccccc2c1=O (stereo not given),-0.21
11,COc1cc(CNCCCNc2cc(=O)c3ccccc3[nH]2)c2c(c1)C(C)CN2C(=O)OC(C)(C)C (stereo not given),4.19
12,COCCN1CCC(CN(C)CC(C)(C)c2nc(-c3ccc(Cl)c(O)c3)c(-c3ccncc3)[nH]2)CC1,0.55
13,C#CCOc1ccc2ccccc2c1CNCCCCCCNCc1c(OCC#C)ccc2ccccc12,0.87
14,CC(C)[C@H](NC(=O)c1ccc(O)c(-c2ccc(Cl)c(Cl)c2)c1)C(=O)NCCN(C)C,1.16
15,CCCCOC(=O)C1=C(C)NC2=C(C(=O)CCC2)C1c1ccc(OC)c(Br)c1 (stereo not given),-1.96
16,COc1cc2nc(Nc3ccc4c(cnn4Cc4ccccc4)c3)nc(Nc3ccc4c(cnn4Cc4ccccc4)c3)c2cc1OC,0.51
17,O=C(Cn1c(CCc2cccc(F)c2F)nc(=O)c2ccccc21)N(CCN1CCCCC1)Cc1ccc(-c2ccc(C(F)(F)F)cc2)cc1,4.32
18,CN1CCC(NCc2ccc(-c3ccc(C(F)(F)F)cc3)cc2)CC1,0.62
19,c1ccc2[nH]c(-c3ccc(-c4ccc(CNCCc5ccncc5)cc4)s3)nc2c1,2.3
20,c1ccc(OCCCCN2CCCCC2)cc1,-4.15
